# Measurements as given in paper PMC7862700, “An all-to-all approach to the identification of sequence-specific readers for epigenetic DNA modifications on cytosine”.
# How the values were obtained:
# Assay in all cases: DAPPL (digital affinity profiling via proximity ligation, sequencing); 10 mM Tris-HCl pH 7.5, 50 mM NaCl, 1 mM DTT, 4% glycerol, room temperature, 30 min; GST-TFs on glutathione beads, 16-mer random dsDNA library, 0.1% formaldehyde crosslink after washing; high values mean tight binding
# Settings in all cases: protein: recombinant; tags: N-terminal GST; dsDNA, one strand shown
# [1] = target: T1, FLI1 (Homo sapiens, UniProt Q01543 1-452)
# T1 sequence: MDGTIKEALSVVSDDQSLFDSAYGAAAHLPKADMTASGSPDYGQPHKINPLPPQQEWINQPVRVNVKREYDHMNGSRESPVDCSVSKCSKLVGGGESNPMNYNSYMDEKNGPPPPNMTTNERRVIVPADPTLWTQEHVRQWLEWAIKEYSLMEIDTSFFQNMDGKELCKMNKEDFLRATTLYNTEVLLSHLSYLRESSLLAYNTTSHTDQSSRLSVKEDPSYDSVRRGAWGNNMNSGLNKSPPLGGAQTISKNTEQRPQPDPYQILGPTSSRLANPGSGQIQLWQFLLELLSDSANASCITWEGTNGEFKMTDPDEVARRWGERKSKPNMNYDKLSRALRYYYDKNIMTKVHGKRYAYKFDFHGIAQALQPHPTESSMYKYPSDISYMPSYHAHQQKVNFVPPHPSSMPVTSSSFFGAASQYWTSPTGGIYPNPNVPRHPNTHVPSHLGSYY
# Procedure, shortened: (§1)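 Pools were built from human transcription factors expressed in yeast as GST fusions, captured on glutathione beads and DNA-barcoded, along with a tag-only sample. Incubation with 200 nmole of a 16-mer random double-stranded DNA library lasted 30 min at room temperature in Tris/NaCl/DTT/glycerol buffer, and was followed by washing, 0.1% formaldehyde crosslinking, proximity ligation, PCR amplification and Illumina NextSeq500 sequencing. Binding signal is the quotient of each hexamer's read frequency for a factor and its frequency for the tag-only sample.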
# [2] = target: T2, ELK1 (Homo sapiens, UniProt P19419 1-428)
# T2 sequence: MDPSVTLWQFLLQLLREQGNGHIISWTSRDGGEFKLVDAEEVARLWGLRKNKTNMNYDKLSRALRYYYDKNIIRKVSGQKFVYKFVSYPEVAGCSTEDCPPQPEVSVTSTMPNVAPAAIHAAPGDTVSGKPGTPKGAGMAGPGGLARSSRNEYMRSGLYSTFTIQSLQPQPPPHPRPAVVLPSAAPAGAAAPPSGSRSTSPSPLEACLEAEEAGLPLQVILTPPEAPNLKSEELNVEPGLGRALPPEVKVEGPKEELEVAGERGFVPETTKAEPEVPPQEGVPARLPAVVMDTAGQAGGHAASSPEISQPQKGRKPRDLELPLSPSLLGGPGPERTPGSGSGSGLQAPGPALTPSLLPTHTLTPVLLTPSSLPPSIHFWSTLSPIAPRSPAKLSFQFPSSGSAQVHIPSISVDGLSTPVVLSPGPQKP
# Procedure, shortened: as §1
# [3] = target: T3, GABPA (Homo sapiens, UniProt Q06546 1-454)
# T3 sequence: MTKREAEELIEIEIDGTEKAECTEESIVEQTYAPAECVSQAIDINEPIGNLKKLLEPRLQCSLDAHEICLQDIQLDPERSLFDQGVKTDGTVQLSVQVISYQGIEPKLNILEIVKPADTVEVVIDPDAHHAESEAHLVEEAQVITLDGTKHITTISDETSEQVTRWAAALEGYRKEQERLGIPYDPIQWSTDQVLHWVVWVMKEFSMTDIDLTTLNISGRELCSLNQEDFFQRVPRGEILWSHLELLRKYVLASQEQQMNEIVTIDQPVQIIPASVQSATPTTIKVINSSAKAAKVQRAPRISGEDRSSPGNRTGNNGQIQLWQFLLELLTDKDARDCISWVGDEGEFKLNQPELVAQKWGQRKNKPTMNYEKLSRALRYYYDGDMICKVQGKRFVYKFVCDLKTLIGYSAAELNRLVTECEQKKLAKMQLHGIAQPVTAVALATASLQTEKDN
# Procedure, shortened: as §1
# [4] = target: T4, ERG (Homo sapiens, UniProt P11308 1-479)
# T4 sequence: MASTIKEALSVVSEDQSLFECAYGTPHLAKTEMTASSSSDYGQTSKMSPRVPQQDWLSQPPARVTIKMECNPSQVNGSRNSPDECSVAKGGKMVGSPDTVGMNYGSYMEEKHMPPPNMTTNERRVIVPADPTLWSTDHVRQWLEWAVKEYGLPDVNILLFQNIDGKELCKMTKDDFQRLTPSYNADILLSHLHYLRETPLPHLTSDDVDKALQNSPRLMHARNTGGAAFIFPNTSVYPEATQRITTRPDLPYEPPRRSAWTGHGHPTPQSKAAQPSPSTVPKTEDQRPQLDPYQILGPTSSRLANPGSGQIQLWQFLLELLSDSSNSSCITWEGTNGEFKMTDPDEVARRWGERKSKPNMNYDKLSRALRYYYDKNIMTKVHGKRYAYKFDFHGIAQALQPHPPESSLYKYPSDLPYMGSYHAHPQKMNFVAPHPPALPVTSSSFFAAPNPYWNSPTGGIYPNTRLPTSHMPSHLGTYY
# Procedure, shortened: as §1
# [5] = target: ELF1 (Homo sapiens, UniProt P32519 1-619)
# Sequence of ELF1 (P32519 whole entry): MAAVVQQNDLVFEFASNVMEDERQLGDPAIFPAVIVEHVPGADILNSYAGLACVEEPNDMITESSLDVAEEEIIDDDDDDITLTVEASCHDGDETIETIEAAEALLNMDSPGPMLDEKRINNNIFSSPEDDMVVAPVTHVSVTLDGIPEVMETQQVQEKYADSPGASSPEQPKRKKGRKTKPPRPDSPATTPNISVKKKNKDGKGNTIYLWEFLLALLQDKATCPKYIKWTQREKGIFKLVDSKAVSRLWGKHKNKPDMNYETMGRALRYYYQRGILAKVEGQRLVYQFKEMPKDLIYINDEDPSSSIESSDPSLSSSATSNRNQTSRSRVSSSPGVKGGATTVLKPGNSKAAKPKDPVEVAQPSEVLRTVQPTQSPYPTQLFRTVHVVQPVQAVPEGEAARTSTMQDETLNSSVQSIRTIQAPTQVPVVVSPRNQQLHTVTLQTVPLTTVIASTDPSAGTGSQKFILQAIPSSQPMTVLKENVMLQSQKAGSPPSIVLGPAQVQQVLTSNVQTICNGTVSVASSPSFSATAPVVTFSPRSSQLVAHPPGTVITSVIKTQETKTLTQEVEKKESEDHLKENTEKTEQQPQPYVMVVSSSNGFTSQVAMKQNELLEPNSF
# Procedure, shortened: as §1
# [6] = target: T5, EHF (Homo sapiens, UniProt Q9NZC4 1-300)
# T5 sequence: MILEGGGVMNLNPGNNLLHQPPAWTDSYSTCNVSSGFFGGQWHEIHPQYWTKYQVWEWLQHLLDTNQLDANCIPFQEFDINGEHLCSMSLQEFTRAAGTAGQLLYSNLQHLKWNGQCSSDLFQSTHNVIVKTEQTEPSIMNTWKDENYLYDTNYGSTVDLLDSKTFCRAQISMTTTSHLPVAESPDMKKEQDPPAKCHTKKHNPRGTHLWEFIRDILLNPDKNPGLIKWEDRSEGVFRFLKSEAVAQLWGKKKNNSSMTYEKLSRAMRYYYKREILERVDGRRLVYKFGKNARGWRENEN
# Procedure, shortened: as §1
# [7] = target: SPI1 (Homo sapiens, UniProt P17947 1-270)
# Procedure, shortened: as §1
# [8] = target: SPIB (Homo sapiens, UniProt Q01892 1-262)
# Sequence of SPIB (Q01892 whole entry): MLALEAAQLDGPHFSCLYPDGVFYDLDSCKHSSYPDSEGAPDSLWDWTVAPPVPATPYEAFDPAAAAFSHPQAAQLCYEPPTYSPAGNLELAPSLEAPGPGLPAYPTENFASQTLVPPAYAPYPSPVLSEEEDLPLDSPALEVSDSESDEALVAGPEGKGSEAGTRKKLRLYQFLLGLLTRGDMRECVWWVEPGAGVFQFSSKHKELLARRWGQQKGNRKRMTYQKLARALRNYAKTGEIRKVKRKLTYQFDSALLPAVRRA
# Procedure, shortened: as §1
# [9] = target: T6, FEV (Homo sapiens, UniProt Q99581 1-238)
# T6 sequence: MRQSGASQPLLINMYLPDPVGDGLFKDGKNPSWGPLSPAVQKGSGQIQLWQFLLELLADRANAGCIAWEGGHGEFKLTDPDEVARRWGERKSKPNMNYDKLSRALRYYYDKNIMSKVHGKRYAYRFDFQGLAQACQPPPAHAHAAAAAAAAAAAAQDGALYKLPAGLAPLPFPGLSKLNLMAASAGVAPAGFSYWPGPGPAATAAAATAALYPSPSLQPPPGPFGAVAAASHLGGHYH
# Procedure, shortened: as §1
# [10] = target: ETV5 (Homo sapiens, UniProt P41161 1-510)
# Sequence of ETV5 (P41161 whole entry): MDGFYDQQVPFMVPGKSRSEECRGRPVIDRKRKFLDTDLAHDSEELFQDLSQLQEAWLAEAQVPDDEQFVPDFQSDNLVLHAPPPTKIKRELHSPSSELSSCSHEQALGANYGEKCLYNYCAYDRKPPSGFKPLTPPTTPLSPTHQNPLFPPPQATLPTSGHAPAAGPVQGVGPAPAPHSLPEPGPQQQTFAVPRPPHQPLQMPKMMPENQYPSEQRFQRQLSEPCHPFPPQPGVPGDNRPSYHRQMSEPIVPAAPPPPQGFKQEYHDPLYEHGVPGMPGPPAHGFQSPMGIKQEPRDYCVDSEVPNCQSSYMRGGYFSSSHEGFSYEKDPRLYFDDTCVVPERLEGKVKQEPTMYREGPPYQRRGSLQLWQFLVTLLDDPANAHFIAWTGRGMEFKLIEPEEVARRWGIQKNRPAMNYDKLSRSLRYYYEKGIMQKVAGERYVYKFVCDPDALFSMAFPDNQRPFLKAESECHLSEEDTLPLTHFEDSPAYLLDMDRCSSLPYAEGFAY
# Procedure, shortened: as §1
sequence,measurement,setting,value
TGTAAC,binding signal,[1],"1.29 fold enrichment (6-mer frequency, TF over GST control)"
same,binding signal,[2],"1.21 fold enrichment (6-mer frequency, TF over GST control)"
same,binding signal,[3],"1.09 fold enrichment (6-mer frequency, TF over GST control)"
same,binding signal,[4],"1.18 fold enrichment (6-mer frequency, TF over GST control)"
same,binding signal,[5],"1.28 fold enrichment (6-mer frequency, TF over GST control)"
same,binding signal,[6],"1.36 fold enrichment (6-mer frequency, TF over GST control)"
same,binding signal,[7],"1.36 fold enrichment (6-mer frequency, TF over GST control)"
same,binding signal,[8],"1.16 fold enrichment (6-mer frequency, TF over GST control)"
same,binding signal,[9],"1.23 fold enrichment (6-mer frequency, TF over GST control)"
same,binding signal,[10],"1.24 fold enrichment (6-mer frequency, TF over GST control)"
